Here are results for 42 compounds from PubChem BioAssay AID1645882 (National Center for Advancing Translational Sciences (NCATS), 2021).

Several values for one entry are separate records, joined by “and”; a condition that tells them apart may be missing. Equal values may be shown once. About 120 (0.75%) of roughly 16,000 compounds were called active. Not shown: some 4% with an inconclusive outcome. Calls follow the shape of the dose curve; as a rule, active = well fitted inhibition curve with a large enough effect; inconclusive = small, poorly fitted or top-dose-only effect; inactive = no such curve, though single readings can be large or run the other way. This excerpt belongs to a sample that is enriched for actives. Some structures have more than one record in an assay (separate samples or runs), and their calls can disagree.
Potency is read from the fitted curve at half-maximal effect.

Chain of Rap guanine nucleotide exchange factor 3 (Homo sapiens) (O95398 whole entry, looked up): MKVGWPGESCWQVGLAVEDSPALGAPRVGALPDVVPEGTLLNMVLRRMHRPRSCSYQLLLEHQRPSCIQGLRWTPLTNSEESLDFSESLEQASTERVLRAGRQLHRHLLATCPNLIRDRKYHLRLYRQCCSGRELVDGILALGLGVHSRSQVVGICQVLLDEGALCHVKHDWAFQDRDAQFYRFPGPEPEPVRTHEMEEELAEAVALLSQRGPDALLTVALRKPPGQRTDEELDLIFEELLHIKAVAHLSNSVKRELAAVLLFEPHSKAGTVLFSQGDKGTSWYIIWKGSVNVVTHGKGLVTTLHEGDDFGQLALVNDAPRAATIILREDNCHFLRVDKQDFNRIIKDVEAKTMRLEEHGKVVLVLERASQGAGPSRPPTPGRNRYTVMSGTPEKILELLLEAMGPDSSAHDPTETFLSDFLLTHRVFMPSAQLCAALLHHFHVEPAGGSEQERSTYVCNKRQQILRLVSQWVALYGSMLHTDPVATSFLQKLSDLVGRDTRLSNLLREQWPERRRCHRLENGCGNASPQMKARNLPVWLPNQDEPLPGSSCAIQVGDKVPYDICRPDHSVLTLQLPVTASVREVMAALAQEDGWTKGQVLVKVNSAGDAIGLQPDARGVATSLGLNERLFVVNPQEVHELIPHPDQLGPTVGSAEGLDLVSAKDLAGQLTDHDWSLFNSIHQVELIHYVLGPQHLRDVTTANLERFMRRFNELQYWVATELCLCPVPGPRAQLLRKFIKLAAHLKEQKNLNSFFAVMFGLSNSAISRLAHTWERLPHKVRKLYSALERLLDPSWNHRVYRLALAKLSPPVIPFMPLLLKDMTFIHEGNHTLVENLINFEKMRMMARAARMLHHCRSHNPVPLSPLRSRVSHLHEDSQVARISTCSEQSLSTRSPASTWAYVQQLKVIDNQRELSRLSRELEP

For this assay, the target named is Rap guanine nucleotide exchange factor 3 (Homo sapiens) (UniProt O95398). Put plainly: Validation qHTS for antagonist of cAMP-regulated guanine nucleotide exchange factor 3 (EPAC1). Also: nearly all actives have a fitted effect of over 75% in size.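 As to activity change, negative = inhibition: plate controls were DMSO for no effect and ATA control for full effect.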 As to conditions: EPAC1 Rap1B-BODIPY-GDP exchange, fluorescence; series mostly up to 150 µM; activity change, negative = inhibition: at the top concentration. An outline of the steps:
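EPAC1 (100 nM) mixed with 250 nM RAP1B-BODIPY-GDP and 50 uM GDP; compounds in concentration series, 5 min at room temperature. Fluorescence (ex 480/em 540 nm) read every 5 min for 30 min; normalized to ATA control and DMSO.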
With `O=C(O)/C=C/c1ccc2c(c1)S(=O)(=O)N(C1CCCC1)[C@H]2CC(=O)O`, the “activity change, negative = inhibition” value is -10.5% (inactive).
On the same count and under the same terms, next, `Cc1ccc(S(=O)(=O)O)cc1C`: 11.8% (inactive).
In the case of `CCCCCCCCCCCCCCCC[n+]1ccc(C)c2ccccc21`, the Potency is 63.1 µM (active).
Take `COc1ccc(-n2c(=O)c(CCc3ccccc3)nc3cnc(N4CCNCC4)nc32)cc1`: the “activity change, negative = inhibition” value is 10.6% (inactive).
As for `CC1(COc2ccc(C[C@H]3SC(=O)NC3=O)cc2)CCCCC1`, the Potency is 89.1 µM (active).
Turning to `CC(=O)Oc1c2c(c3c(c1CC=C(C)C)O[C@@]14C(=CC5CC1C(C)(C)OC4(C/C=C(\C)C(=O)O)C5=O)C3=O)OC(C)(CCC=C(C)C)C=C2` (stereo partly drawn), the Potency was 89.1 µM (active).
Still for that read-out and setting: for `c1csc(CNc2ncncc2-c2ccoc2)c1` the value was “inactive”.
As to `CC(C)(C)OC(=O)NS(=O)(=O)NOCc1ccccc1`, the “activity change, negative = inhibition” value is 18.2% (inactive).
Still for that read-out and setting: for `C[N+](C)(CCCCCC[N+](C)(C)C1c2ccccc2-c2ccccc21)C1c2ccccc2-c2ccccc21` the value was 25.9% (inactive).
Turning to `Cc1c(C)c2c(c(C)c1O)CCC(C)(COc1ccc(CC3SC(=O)NC3=O)cc1)O2` (stereo not drawn), the Potency was 100 µM (active).
On to `CCN(CC)CCOC[C@H]1O[C@@H](O)[C@H](OCCN(CC)CC)[C@@H](O)[C@@H]1O`, for which the “activity change, negative = inhibition” value is 17.7% (inactive).
On the same count and under the same terms, for `c1ccc(Cc2nnc3n2CCN(Cc2cnc(-c4ccccc4)s2)CC3)cc1` the value was 20.3% (inactive).
For the compound `CC1(COc2ccc(CC3SC(=O)NC3=O)cc2)CCCCC1` (stereo not drawn), the Potency was 35.5 µM (active) and the activity change, negative = inhibition was 12.3% [at 15.3 µM] (inactive).
Regarding `S=C=Nc1ccc(N=C=S)cc1`, the “activity change, negative = inhibition” value is 17.2% (inactive).
In the case of `O=C(Nc1ccc(/C=C/c2ccc(NC(=O)c3cc(S(=O)(=O)O)c4cccnc4c3O)cc2S(=O)(=O)O)c(S(=O)(=O)O)c1)c1cc(S(=O)(=O)O)c2cccnc2c1O`, the Potency is 44.7 µM (active).
For `C1=C(c2ccc3c(c2)CN(Cc2cccn2-c2ncccn2)CCO3)Cc2ccccc21`, the “activity change, negative = inhibition” value is 0.475% (inactive).
Still for that read-out and setting: for `C[C@@H]1C(=O)CC2C(C)(C)CCC[C@]2(C)[C@@]1(O)CCc1ccoc1` (stereo partly drawn) the value was -5.75% (inactive).
In the case of `Cc1cc(C)n(-c2cccc(C(=O)NCC3Cc4cccc(-c5cccnc5)c4O3)c2)n1` (stereo not drawn), the Potency entry was “inactive”.
As to `CN(C)c1ccc(/C=C2/C(=O)Nc3ccccc32)cc1`, the “activity change, negative = inhibition” value was -18.9% (inactive).
Still for that read-out and setting: next, `COc1cccc(Cn2c(=O)c(-c3cc(F)cc(F)c3)nc3cncnc32)c1`: 0.958% (inactive); `CCCCC(CC)COS(=O)(=O)O` (stereo not drawn): -7.64% (inactive); `COc1ccc(C(=O)N2CCC3(CC2)CN(c2ccccc2)C3)cc1`: -2.38% (inactive).
Consider `Cc1ccc2c(c1)CN(CCC(=O)NCc1cc(C)n(C)n1)CC(C)O2` (stereo not drawn), for which the “activity change, negative = inhibition” value is 5.77% (inactive).
Still for that read-out and setting: for `COc1ccc(CNc2ncnc3ccc(-c4ccc(N(C)C)cc4)cc23)c(OC)c1` the value was -8.56% (inactive); for `CCCCC(CC)COC(=O)c1ccccc1O` (stereo not drawn), 24.3% (inactive).
Consider `CCN1CCN(C(=O)c2sc3ncnc(NCC4CCCO4)c3c2C)CC1` (stereo not drawn), for which the “activity change, negative = inhibition” value was 16.7% (inactive).
In the case of `Nc1ncnc2c1nc(Br)n2C1CC(O)C(CO)O1` (stereo not drawn), the “activity change, negative = inhibition” value was 22.2% (inactive).
Take `COc1ccc(-c2nc3cnc(Nc4ccccc4)nc3n(Cc3cccs3)c2=O)cc1`: the “activity change, negative = inhibition” value was -3.69% (inactive).
Same read-out and setting: next, `CCOC(=O)Cc1cccc(-c2cc(CCCCCCc3ccc(O[C@H]4O[C@H](COC(C)=O)[C@@H](OC(C)=O)[C@H](OC(C)=O)[C@@H]4OC(C)=O)c(-c4cccc(CC(=O)OCC)c4)c3)ccc2O[C@H]2O[C@H](COC(C)=O)[C@@H](OC(C)=O)[C@H](OC(C)=O)[C@@H]2OC(C)=O)c1`: 16.7% (inactive); `CCN(CC)CCOc1ccccc1OC`: 3.14% (inactive).
On to `Cc1ccc(-c2ccnc(-n3ncc(C(=O)NCCN4CCOCC4)c3C3CC3)n2)o1`, for which the “activity change, negative = inhibition” value was 0.535% (inactive).
On the same count and under the same terms, for `Nc1ccc(O)c(C(=O)O)c1` the value was 0.11% (inactive); for `CCCCCCCCCCCCC(O)C(=O)O` (stereo not drawn), -12.9% [at 15.3 µM] (inactive).
On the same count and under the same terms, for `COc1ccc(-c2nc3cc(C)ccc3cc2CN(C(=O)c2ccc(C)s2)C2CC2)cc1OC` the value was 4.33% (inactive).
`CCCCC(CC)COC(=O)CC(C(=O)OCC(CC)CCCC)S(=O)(=O)O` (stereo not drawn): the Potency was 56.2 µM (active) and 25.1 µM (active).
Take `Cc1ccccc1C1(CC(=O)N2CCN(C)CC2)CC(=O)N(Cc2ccncc2)C1=O` (stereo not drawn): the Potency result was “inactive”.
For the compound `O=c1cc(-c2ccc(O)c(O)c2)oc2cc(O)cc(O)c12`, the Potency is 50.1 µM (active) and 39.8 µM (active).
In the case of `Cc1cnc(-n2ncc(C(=O)NCC3COCCO3)c2C2CC2)nc1-c1cccs1` (stereo not drawn), the “activity change, negative = inhibition” value is 9.72% (inactive).
Take `COc1ccc(C(C)=O)cc1`: the “activity change, negative = inhibition” value was 18.3% (inactive).
On the same count and under the same terms, next, `O=C(/C=C\c1ccc(O)c(O)c1)O[C@@H](Cc1ccc(O)c(O)c1)C(=O)O`: 11% (inactive); `COc1ccc(C(=O)C[n+]2ccccc2Cl)cc1`: 7.36% (inactive); `COc1ccc(-c2nc3cnc(N4CCN(C)CC4)nc3n(-c3ccc(OC)cc3)c2=O)cc1`: 19% (inactive).
